Laboratory results: paper PMC11995724, “Antibiotic target discovery by integrated phenotypic and activity-based profiling of electrophilic fragments” (Cell chemical biology, 2025)
About 110 (3.4%) of roughly 3,200 compounds showed an effect of 50% or more. The full list was thinned out, with strong results kept by preference.

Tested on: T1, V. cholerae SAD30
T1 construct: SAD30
Parameters: species or system S. aureus MSSA476 (TSB) or V. cholerae SAD30 (LB); 384-well bacterial growth screen at 25 uM, OD600 relative to DMSO control
Details: relative growth, OD600, LB; 25 µM; inhibitor

| Compound | % of control remaining [%] |
| --- | --- |
| Cc1cc(C(=O)CCl)c(C)n1CC(N)=O [10-O16, 2-[3-(2-chloroacetyl)-2,5-dimethyl-1H-pyrrol-1-yl]acetamide] | 94.6035 |
| C=CC(=O)Nc1cccc(-c2cn(C)nn2)c1 [1-K14, N-[3-(1-methyl-1H-1,2,3-triazol-4-yl)phenyl]prop-2-enamide] | 83.4081 |
| CCOC(=O)c1c(NC(=O)CCl)sc(C)c1C [4-O15, ethyl 2-(2-chloroacetamido)-4,5-dimethylthiophene-3-carboxylate] | 102.998 |
| Cc1ccc(SCCNC(=O)CCl)cc1 [4-K21, 2-chloro-N-{2-[(4-methylphenyl)sulfanyl]ethyl}acetamide] | 111.279 |
| O=C(CCl)NCCCC1CCCCC1 [6-O05, 2-chloro-N-(3-cyclohexylpropyl)acetamide] | 100.256 |
| C=CC(=O)Nc1ccc(Cl)cc1F [1-I10, N-(4-chloro-2-fluorophenyl)prop-2-enamide] | 88.0419 |
| O=C(CCl)N1CCC1c1cccc(F)c1 (stereo not drawn) [5-K10, 2-chloro-1-[2-(3-fluorophenyl)azetidin-1-yl]ethan-1-one] | 86.5819 |
| O=C1C=CC(=O)N1CCCCO [10-K07, 1-(4-hydroxybutyl)-2,5-dihydro-1H-pyrrole-2,5-dione] | 17.4557 |
| O=C(CCl)Cc1cccc(F)c1 [10-C11, 1-chloro-3-(3-fluorophenyl)propan-2-one] | 7.637 |
| COc1cc(OC)c(C(=O)CCl)c(OC)c1 [10-L04, 2-chloro-1-(2,4,6-trimethoxyphenyl)ethan-1-one] | 98.344 |
| Cc1cc(C(=O)CCl)c(C)n1CCc1cccs1 [10-F16, 2-chloro-1-{2,5-dimethyl-1-[2-(thiophen-2-yl)ethyl]-1H-pyrrol-3-yl}ethan-1-one] | 110.189 |
| O=C(CCl)NCc1ccc(OC(F)(F)F)cc1 [6-G08, 2-chloro-N-{[4-(trifluoromethoxy)phenyl]methyl}acetamide] | 91.3072 |
| CC(=O)N1c2ccc(C(=O)CCl)cc2CC1C (stereo not drawn) [10-I20, 1-(1-acetyl-2-methyl-2,3-dihydro-1H-indol-5-yl)-2-chloroethan-1-one] | 84.473 |
| N#CC(=Cc1ccccc1Cl)C(=O)Nc1ccc2c(c1)OCCO2 [8-F03, 3-(2-chlorophenyl)-2-cyano-N-(2,3-dihydro-1,4-benzodioxin-6-yl)prop-2-enamide] | 94.4256 |
| C=CC(=O)NCCc1nc(-c2ccccc2)nn1C [2-M12, N-[2-(1-methyl-3-phenyl-1H-1,2,4-triazol-5-yl)ethyl]prop-2-enamide] | 85.4096 |
| N#CC(=Cc1ccc([N+](=O)[O-])cc1)C(=O)Nc1ccc(Cl)cc1 [8-O11, N-(4-chlorophenyl)-2-cyano-3-(4-nitrophenyl)prop-2-enamide] | 68.7288 |
| O=C1C=CC(=O)N1c1ccccc1Sc1ccccc1 [10-K12, 1-[2-(phenylsulfanyl)phenyl]-2,5-dihydro-1H-pyrrole-2,5-dione] | 28.0538 |
| C=CC(=O)Nc1cnn(C2CCCC2)c1 [3-O21, N-(1-cyclopentyl-1H-pyrazol-4-yl)prop-2-enamide] | 106.734 |
| CC(=O)N1CCc2cc(C(=O)C(C)Cl)ccc21 (stereo not drawn) [10-L22, 1-(1-acetyl-2,3-dihydro-1H-indol-5-yl)-2-chloropropan-1-one] | 100.214 |
| COC(=O)c1ccccc1NC(=O)CCl [5-B12, methyl 2-(2-chloroacetamido)benzoate] | 89.6081 |
| Cc1cc(NC(=O)CCl)n(-c2ccccc2)n1 [4-G05, 2-chloro-N-(3-methyl-1-phenyl-1H-pyrazol-5-yl)acetamide] | 102.825 |
| C=CC(=O)N1Cc2ccccc2C[C@@H]1C(=O)NC1CC1 [2-G06, (3R)-N-cyclopropyl-2-(prop-2-enoyl)-1,2,3,4-tetrahydroisoquinoline-3-carboxamide] | 95.7541 |
| CCC(NC(=O)CCl)c1ccc(C)cc1 (stereo not drawn) [4-K17, 2-chloro-N-[1-(4-methylphenyl)propyl]acetamide] | 97.3043 |
| O=C1C=CC(=O)N1c1ccc2ccccc2c1 [10-D07, 1-(naphthalen-2-yl)-2,5-dihydro-1H-pyrrole-2,5-dione] | 22.2872 |
| O=C(CCl)NCCc1cccc(Cl)c1 [5-O05, 2-chloro-N-[2-(3-chlorophenyl)ethyl]acetamide] | 115.33 |
| Cc1cccc(C=C(C#N)C(=O)Nc2ccc(C(=O)O)cc2)c1 [8-M21, 4-[2-cyano-3-(3-methylphenyl)prop-2-enamido]benzoic acid] | 75.7988 |

| Compound | % of control remaining [%] |
| --- | --- |
| O=C1C=CC(=O)N1c1ccc(SC(F)F)cc1 [10-A18, 1-{4-[(difluoromethyl)sulfanyl]phenyl}-2,5-dihydro-1H-pyrrole-2,5-dione] | 28.9889 |
| CS(=O)(=O)c1ccc(C(=O)CCl)cc1 [10-I13, 2-chloro-1-(4-methanesulfonylphenyl)ethan-1-one] | 0 |
| CS(=O)(=O)N1CCCc2cc(C(=O)CCl)ccc21 [10-H19, 2-chloro-1-(1-methanesulfonyl-1,2,3,4-tetrahydroquinolin-6-yl)ethan-1-one] | 22.9106 |
| CCOc1ccc(C(=O)CCl)cc1 [10-F12, 2-chloro-1-(4-ethoxyphenyl)ethan-1-one] | 15.1179 |
| COc1ccc(CCNC(=O)CCl)cc1 [5-H12, 2-chloro-N-[2-(4-methoxyphenyl)ethyl]acetamide] | 68.593 |
| O=C(CCl)Nc1ccc(SC(F)F)cc1 [4-B10, 2-chloro-N-{4-[(difluoromethyl)sulfanyl]phenyl}acetamide] | 104.205 |
| Cc1ccc(F)cc1NC(=O)CCl [4-O03, 2-chloro-N-(5-fluoro-2-methylphenyl)acetamide] | 106.103 |
| Cc1cccc(Cl)c1CCCNC(=O)CCl [7-F04, 2-chloro-N-[3-(2-chloro-6-methylphenyl)propyl]acetamide] | 91.9874 |
| COc1cc(C=C(C#N)C(=O)Nc2cccc(C)c2)c2c(c1)CC(C)O2 (stereo not drawn) [8-N22, 2-cyano-3-(5-methoxy-2-methyl-2,3-dihydro-1-benzofuran-7-yl)-N-(3-methylphenyl)prop-2-enamide] | 77.7022 |
| C=CC(=O)N1CCC(NC(C)=O)(c2noc(C)n2)C1 (stereo not drawn) [2-G16, N-[3-(5-methyl-1,2,4-oxadiazol-3-yl)-1-(prop-2-enoyl)pyrrolidin-3-yl]acetamide] | 100.077 |
| Cc1ccc2sc(N(Cc3ccccc3)C(=O)CCl)nc2c1C [4-K06, N-benzyl-2-chloro-N-(4,5-dimethyl-1,3-benzothiazol-2-yl)acetamide] | 100.927 |
| CC(Cl)C(=O)Nc1ccccc1[N+](=O)[O-] (stereo not drawn) [4-G18, 2-chloro-N-(2-nitrophenyl)propanamide] | 96.0966 |
| C=CC(=O)NC1(C(N)=O)Cc2ccccc2C1 [2-D15, 2-(prop-2-enamido)-2,3-dihydro-1H-indene-2-carboxamide] | 88.8063 |
| C=CC(=O)NCc1ccno1 [1-O07, N-[(1,2-oxazol-5-yl)methyl]prop-2-enamide] | 86.846 |
| CCCn1c(C)cc(C=C(C#N)C(=O)N2CCC2)c1C [8-L08, 2-(azetidine-1-carbonyl)-3-(2,5-dimethyl-1-propyl-1H-pyrrol-3-yl)prop-2-enenitrile] | 60.707 |
| CC(Cl)C(=O)N1CCCC(n2ccc(C(F)(F)F)n2)C1 (stereo not drawn) [7-A08, 2-chloro-1-{3-[3-(trifluoromethyl)-1H-pyrazol-1-yl]piperidin-1-yl}propan-1-one] | 84.3218 |
| O=C(CCl)c1ccc2c(c1)CCN(C(=O)C(F)(F)F)C2 [10-E09, 1-[6-(2-chloroacetyl)-1,2,3,4-tetrahydroisoquinolin-2-yl]-2,2,2-trifluoroethan-1-one] | 98.6558 |
| N#Cc1ccc(C(=O)CCl)cc1 [10-F10, 4-(2-chloroacetyl)benzonitrile] | 0 |
| N#Cc1ccccc1N1C(=O)C=CC1=O [10-B13, 2-(2,5-dioxo-2,5-dihydro-1H-pyrrol-1-yl)benzonitrile] | 22.7547 |
| Cc1cc(C(=O)CCl)c(C)n1-c1ccon1 [10-F06, 2-chloro-1-[2,5-dimethyl-1-(1,2-oxazol-3-yl)-1H-pyrrol-3-yl]ethan-1-one] | 37.8726 |
| NC(=O)Nc1ccc(C(=O)CCl)cc1 [10-J07, [4-(2-chloroacetyl)phenyl]urea] | 65.4588 |
| CC(=O)N(C)Cc1ccc(C(=O)CCl)cc1 [10-H04, N-{[4-(2-chloroacetyl)phenyl]methyl}-N-methylacetamide] | 100.682 |
| Cc1noc(C)c1COC1CCN(C(=O)C(C)Cl)C1 (stereo not drawn) [7-O14, 2-chloro-1-{3-[(3,5-dimethyl-1,2-oxazol-4-yl)methoxy]pyrrolidin-1-yl}propan-1-one] | 78.3744 |
| C=CC(=O)NCCc1csc(C)n1 [1-D13, N-[2-(2-methyl-1,3-thiazol-4-yl)ethyl]prop-2-enamide] | 86.9955 |
| N#Cc1ccc(OC2CN(C(=O)CCl)C2)cc1 [5-K07, 4-{[1-(2-chloroacetyl)azetidin-3-yl]oxy}benzonitrile] | 141.893 |
